# Source: the supplement of paper PMC8728848
# The full list was thinned out, with the strongest signals kept by preference.
# B1: Epa1-NP-mutant-Y228A (Candida glabrata), Q6VBJ0 (protein)
# chain: MILNPALFLNKCVCIYTTLILLLLTNGGYATSSNDISLASKDPTTFPLGCSPDITTPKKGLSMELYSYDFRKKGSYPCWDAAYLDPNYPRTGYKSHRLLAKVDGVTGNINFYYHATKGCTPQLGHLPASYNYPKPLTMTNFTMLLYGYFRPKVTGFHTFTISADDLLFVNFGAGNAFDCCRRDSSADHFGNYQAYAIWGSKTAKDELTVHLDAGVYYPIRLFYNNREADGALSFTFKTESNENTVSDFSEYFFSLDDTEEGCPGLISYDSSCASVKTSKIIGIDYHTETPNENLVPITKTIYHLGIPCTGTTTTPLCGSGFYDPLANKCVTINTSSTSSVTKTTSHTTSKEVSFHSSISSQKTLIPKSIPSPYGPIKSQSIPTEMETSSEISSSEYAFSDVISTPSHSPYTKKHSSLNSSSYTSTVIHSLTSYSISQGIFSTSLSEQNITSKSSTDKFSTATSMSNNITQSSIIISQFSTNNENYTTTSMHTSSDKISTETLNNSISTTTSILFSNSSTILKNNTTIISSDKDTHYHPVNPTIVCSTNKTEIICASITQPSISNSNNHWSSSVLKFNSTTVRSTLPSSAGSNETSINVPFSSSTESNTSTSSTSTSNSKMVRSTLPSSAGSNETSISVPFSSSTESNTSTSSTSTSNSKMVRSTLPSSAGSNETSINVPFSSSTESNTSTSSTSTSNSKTVRSTPFSSAGIIMTSLSQRNNKSASSYASSNSKCYNTADSCRKVHSTPSYLLTSSYTSEGVDYDCSLVSTKLKINDTNCVNNKHTTKSCLKTSVTTTIPTLEIKTARKSSSNTIGLHSYPTSSPNKSISSAPIIGYISSFKTIKTASPSYQTSDLTTITTITSLNNPGSTAVENTHESNDKSRKTSSNDISSKHSVIKETKDAVESSNKSHQTNTLKCSSIIIASSSHNSYESLGGTTLTLTLSKVYSPQNNDTLPFLEISEVNPSRTVLPESSKMMQYLTSTEERNKTARNTIATNIVSISTFHFEGEGNAIRMGYTQLLLMLIGIIVMNIGT
# Assays:
# Experiment in all cases: glycan array binding signal (z-score within array); higher = stronger binding
# Settings in all cases: glycan notation: IUPAC condensed, linker removed; mutation: Y228A
# [1] = target: Gal(b1-3)[Neu5Ac(a2-6)]GalNAc
# How it was run: (§1)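 The binding signal is a Z-score computed within each array. Data were drawn from 3228 arrays in the Consortium for Functional Glycomics database, restricted to those with a known protein sequence. Scores were averaged over arrays of the same protein sequence at different concentrations or buffers, and over linkers, and negative values can be taken as non-binding.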
# [2] = target: Gal(b1-4)Glc6S
# How it was run: as §1
# [3] = target: Gal(b1-4)GlcNAc(b1-2)[Gal(b1-4)GlcNAc(b1-6)]Man(a1-6)[GlcNAc(b1-4)][Gal(b1-4)GlcNAc(b1-2)[Gal(b1-4)GlcNAc(b1-4)]Man(a1-3)]Man(b1-4)GlcNAc(b1-4)[Fuc(a1-6)]GlcNAc
# How it was run: as §1
# [4] = target: Gal(b1-4)GlcNAc(b1-6)Gal(b1-4)GlcNAc
# How it was run: as §1
# [5] = target: Gal(b1-4)GlcNAc(b1-6)[Gal(b1-4)GlcNAc(b1-3)]GalNAc
# How it was run: as §1
# [6] = target: Gal3S(b1-3)GalNAc
# How it was run: as §1
# [7] = target: Gal3S4S(b1-4)GlcNAc
# How it was run: as §1
# [8] = target: Gal4S6S(b1-4)GlcNAc
# How it was run: as §1
# [9] = target: Gal6S(b1-3)GlcNAc6S
# How it was run: as §1
# [10] = target: Gal6S(b1-4)Glc6S
# How it was run: as §1
# [11] = target: GalNAc(b1-3)Gal(a1-4)Gal(b1-4)GlcNAc
# How it was run: as §1
# [12] = target: GalNAc3S(b1-4)GlcNAc
# How it was run: as §1
# [13] = target: Glc(b1-4)Glc
# How it was run: as §1
# [14] = target: GlcA3S(b1-3)Gal(b1-4)GlcNAc(b1-2)Man
# How it was run: as §1
# [15] = target: GlcNAc(b1-2)[GlcNAc(b1-6)]Man(a1-6)[GlcNAc(b1-2)Man(a1-3)]Man(b1-4)GlcNAc(b1-4)[Fuc(a1-6)]GlcNAc
# How it was run: as §1
# [16] = target: GlcNAc(b1-3)Gal(b1-4)GlcNAc(b1-3)Gal(b1-4)GlcNAc(b1-3)Gal(b1-4)GlcNAc(b1-2)Man(a1-3)[GlcNAc(b1-3)Gal(b1-4)GlcNAc(b1-3)Gal(b1-4)GlcNAc(b1-3)Gal(b1-4)GlcNAc(b1-2)Man(a1-6)]Man(b1-4)GlcNAc(b1-4)[Fuc(a1-6)]GlcNAc
# How it was run: as §1
# [17] = target: GlcNAc(b1-3)[GlcNAc(b1-6)]Gal(b1-4)GlcNAc
# How it was run: as §1
# [18] = target: GlcNAc(b1-3)[GlcNAc(b1-6)]GalNAc
# How it was run: as §1
# [19] = target: Man(a1-2)Man(a1-2)Man(a1-6)[Man(a1-3)]Man
# How it was run: as §1
# [20] = target: Man(a1-3)[Man(a1-6)]Man(a1-6)[Man(a1-3)]Man
# How it was run: as §1
# [21] = target: Neu5Ac(a2-3)Gal(b1-3)GlcNAc(b1-3)Gal(b1-3)GlcNAc
# How it was run: as §1
# [22] = target: Neu5Ac(a2-3)Gal(b1-3)[Neu5Ac(a2-6)]GlcNAc(b1-3)[Fuc(a1-3)[Gal(b1-4)]GlcNAc(b1-6)]Gal(b1-4)Glc
# How it was run: as §1
# [23] = target: Neu5Ac(a2-3)Gal(b1-4)GlcNAc(b1-2)Man(a1-3)[Neu5Ac(a2-6)Gal(b1-4)GlcNAc(b1-2)Man(a1-6)]Man(b1-4)GlcNAc(b1-4)GlcNAc
# How it was run: as §1
# [24] = target: Neu5Ac(a2-3)Gal(b1-4)GlcNAc(b1-3)Gal
# How it was run: as §1
# [25] = target: Neu5Ac(a2-3)Gal(b1-4)[Fuc(a1-3)]GlcNAc
# How it was run: as §1
# [26] = target: Neu5Ac(a2-6)Gal(b1-4)GlcNAc(b1-3)Gal(b1-4)GlcNAc(b1-3)Gal(b1-4)GlcNAc
# How it was run: as §1
# [27] = target: Neu5Gc(a2-3)Gal(b1-3)GlcNAc
# How it was run: as §1
# [28] = target: Neu5Gc(a2-3)Gal(b1-3)[Fuc(a1-4)]GlcNAc
# How it was run: as §1
binder,measurement,setting,value
B1,glycan array binding signal (z-score),[1],0.209
same,glycan array binding signal (z-score),[2],2.93
same,glycan array binding signal (z-score),[3],0.803
same,glycan array binding signal (z-score),[4],2.72
same,glycan array binding signal (z-score),[5],0.637
same,glycan array binding signal (z-score),[6],-0.153
same,glycan array binding signal (z-score),[7],-0.259
same,glycan array binding signal (z-score),[8],-0.16
same,glycan array binding signal (z-score),[9],5.91
same,glycan array binding signal (z-score),[10],4.82
same,glycan array binding signal (z-score),[11],-0.145
same,glycan array binding signal (z-score),[12],-0.321
same,glycan array binding signal (z-score),[13],-0.246
same,glycan array binding signal (z-score),[14],-0.24
same,glycan array binding signal (z-score),[15],0.217
same,glycan array binding signal (z-score),[16],-0.139
same,glycan array binding signal (z-score),[17],-0.235
same,glycan array binding signal (z-score),[18],-0.277
same,glycan array binding signal (z-score),[19],-0.127
same,glycan array binding signal (z-score),[20],-0.287
same,glycan array binding signal (z-score),[21],-0.295
same,glycan array binding signal (z-score),[22],-0.172
same,glycan array binding signal (z-score),[23],-0.237
same,glycan array binding signal (z-score),[24],-0.11
same,glycan array binding signal (z-score),[25],-0.209
same,glycan array binding signal (z-score),[26],-0.307
same,glycan array binding signal (z-score),[27],-0.069
same,glycan array binding signal (z-score),[28],-0.119
